Among the data in PubChem BioAssay (NCI) are growth inhibition values, retold here.

Molecules are shown by their SMILES. The panel holds about 79,000 compounds, 15% with a hit somewhere; the sample as a whole holds those more often. Values without a mark were called inactive. Activity calls are given as the source filed them. Rule as the data show it: active = growth inhibition above about 70%; inactive = the rest.

Assay [1] is described as follows: NCI Yeast Anticancer Drug Screen. Data for the rad50 strain (AID 155).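 Also: 0% = growth of vehicle-only cultures of the same strain.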 Conditions: S. cerevisiae rad50 strain growth inhibition; at 50.0 µM; hits give high values. In outline: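 Yeast carrying a defined DNA repair defect were exposed to test compounds, and growth was compared with vehicle-treated controls to give percent inhibition.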
Assay [2] is described as follows: NCI Yeast Anticancer Drug Screen. Data for the mec2-1 strain (AID 157). The conditions noted are these: S. cerevisiae mec2-1 strain, at 50.0 µM, hits give high values. In outline:
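Yeast mec2-1 mutant treated with compound. Readout: growth inhibition vs vehicle controls.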

Assay [3] in a line: NCI Yeast Anticancer Drug Screen. Data for the sgs1 mgt1 strain (AID 161).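 Also: 0% = growth of cultures given vehicle only.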 The conditions noted are these: S. cerevisiae sgs1 mgt1 strain, at 50.0 µM, hits give high values. In a few lines:
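Genetically altered yeast, compound exposure, growth inhibition relative to vehicle.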

A short description of assay [4]: NCI Yeast Anticancer Drug Screen. Data for the cln2 rad14 strain (AID 165).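 Also: 0% = growth equal to vehicle treated cultures.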 Conditions: S. cerevisiae cln2 rad14 strain, at 50.0 µM, hits give high values. In a few lines:
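cln2 rad14 yeast strain; compound exposure; growth inhibition read vs vehicle controls.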

Assay [5] can be described thus: NCI Yeast Anticancer Drug Screen. Data for the bub3 strain (AID 167). Conditions: S. cerevisiae bub3 mutant strain, at 50.0 µM, hits give high values. In outline:
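Compounds were applied to a genetically altered yeast strain carrying a cell-cycle control defect. Growth inhibition was scored against vehicle-treated controls.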

The nature of assay [6]: NCI Yeast Anticancer Drug Screen. Data for the mlh1 rad18 strain (AID 175). Conditions: S. cerevisiae mlh1 rad18 strain growth inhibition; at 50.0 µM; hits give high values. In a few lines: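 Yeast w/ defined DNA-repair lesions; compound exposure; growth vs vehicle controls → % inhibition.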

For `Cc1ccc(N(C)C)cc1`, the growth inhibition in assay [1] is -25.3%; in assay [2], -15.1%; in assay [3], 10.8%; in assay [4] it was -18.4%; in assay [5], -0.45%; in assay [6] it was 6.4%.

For `COc1ccc(OC)c(C(C)=O)c1`, the growth inhibition in assay [1] is -59%; in assay [2] it was -66%; in assay [3], -94%; in assay [4], 1.75%; in assay [5], -34.2%; in assay [6], -29.4%.

`O=S1(=O)C=CC(N/N=C/c2cc(Cl)cc(Cl)c2)=C1`: the growth inhibition is 37.7% in assay [1]; 9.3% in assay [2]; 20.5% in assay [3]; -38.2% in assay [4]; 26.9% in assay [5]; 26.6% in assay [6].

On to `Cc1ccc2c(c1)[nH]c(=S)n2/C=C(\c1ccccc1)S(=O)Cc1ccccc1` (stereo not drawn), for which the growth inhibition was -23.7% in assay [1]; -25.6% in assay [2]; -19.9% in assay [3]; 0.3% in assay [4]; -28.1% in assay [5]; -26.2% in assay [6].

Turning to `CC1=Nc2c(C#N)ncn2N=C(C)C1`, the growth inhibition was 31.9% in assay [1]; 0.25% in assay [2]; 17.5% in assay [3]; 41.4% in assay [4]; 28.8% in assay [5]; -19.1% in assay [6].

As to `COc1ccc(Br)cc1C1SCC(=O)N1c1nncs1` (stereo not drawn), the growth inhibition in assay [1] was 12%; in assay [2], 7.7%; in assay [3], 26.8%; in assay [4] it was 11.2%; in assay [5], 16.4%; in assay [6], 23.8%.

Take `CN(CC(O)CN1CCCc2ccccc21)C1CCCCC1` (stereo not drawn): the growth inhibition is -5.8% in assay [1]; 0.25% in assay [2]; 17.9% in assay [3]; -16% in assay [4]; 46% in assay [5]; 19.2% in assay [6].

Regarding `CCOC1=C([N+](=O)[O-])C(c2ccccc2)NC1=O` (stereo not drawn), the growth inhibition was 10.8% in assay [1]; -0.6% in assay [2]; -3% in assay [3]; 15.1% in assay [4]; -35.3% in assay [5]; 11.7% in assay [6].

In the case of `O=C(O)CCC(NC(=O)CCC(NC(=O)OCc1ccccc1)C(=O)OCc1ccccc1)C(=O)OCc1ccccc1` (stereo not drawn), the growth inhibition in assay [1] is -13.1%; in assay [2], -31.5%; in assay [3] it was -10.6%; in assay [4] it was 9.2%; in assay [5], 5.4%; in assay [6] it was -10.8%.

Regarding `CC(=O)OCC1OC(N2C(=O)C(=O)c3cc(C)ccc32)C(OC(C)=O)C(OC(C)=O)C1OC(C)=O` (stereo not drawn), the growth inhibition is 59.8% in assay [1]; 10.2% in assay [2]; 5.85% in assay [3]; 1.7% in assay [4]; 41% in assay [5]; 33.4% in assay [6].

Consider `CCC(C)C(CO)N=Cc1ccccc1O.O.[Cu]` (stereo not drawn), for which the growth inhibition in assay [1] was 65.3%; in assay [2], 82.3% (active); in assay [3], 74% (active); in assay [4] it was 62%; in assay [5] it was 80.2% (active); in assay [6], 83.3% (active).

Take `NCC(NC(=O)OCc1ccccc1)C(=O)O` (stereo not drawn): the growth inhibition was 3.2% in assay [1]; 12.4% in assay [2]; 3.3% in assay [3]; 19.1% in assay [4]; 5.7% in assay [5]; 32.1% in assay [6].

Consider `Ic1ccc(-n2cccc2)cc1`, for which the growth inhibition in assay [1] was 8.4%; in assay [2], 5.55%; in assay [3], -1.7%; in assay [4] it was -3.25%; in assay [5], 13.8%; in assay [6], -18.6%.

Regarding `O=C1CC(NC(=O)C(F)(F)F)c2c(Br)sc(N3CCNCC3)c21` (stereo not drawn), the growth inhibition in assay [1] is 6.05%; in assay [2], 12.1%; in assay [3], -25.2%; in assay [4], -2.2%; in assay [5] it was -2.65%; in assay [6], -30.4%.

`CC[CH2][Sn]([CH2]CC)([O]C(=O)Cc1ccc(F)cc1)[O][Sn]([CH2]CC)([CH2]CC)[O]C(=O)Cc1ccc(F)cc1`: the growth inhibition was 90.2% (active) in assay [1]; 89.4% (active) in assay [2]; 87.8% (active) in assay [3]; 82.8% (active) in assay [4]; 89.1% (active) in assay [5]; 83.6% (active) in assay [6].

In the case of `Oc1cccc2nc3cc(CN4CCOCC4)c(CN4CCOCC4)cc3nc12`, the growth inhibition in assay [1] was 8.35%; in assay [2], -18.4%; in assay [3] it was -1.05%; in assay [4], 2.7%; in assay [5], -26.1%; in assay [6] it was -4%.

Take `O=C1c2c(Cl)cccc2C(c2ccccc2)c2cccc(Cl)c21`: the growth inhibition is 29% in assay [1]; -4.15% in assay [2]; -1.55% in assay [3]; -11.5% in assay [4]; 7.35% in assay [5]; 23.2% in assay [6].

On to `CC(C)NC(=O)N(C(=O)C(F)(F)F)C(C)C`, for which the growth inhibition is -0.95% in assay [1]; 7.45% in assay [2]; -4.6% in assay [3]; -41% in assay [4]; 2.1% in assay [5]; 7.5% in assay [6].
